PMC7862700, “An all-to-all approach to the identification of sequence-specific readers for epigenetic DNA modifications on cytosine”

Key:
Experiment in all cases: DAPPL (digital affinity profiling via proximity ligation, sequencing); 10 mM Tris-HCl pH 7.5, 50 mM NaCl, 1 mM DTT, 4% glycerol, room temperature, 30 min; GST-TFs on glutathione beads, 16-mer random dsDNA library, 0.1% formaldehyde crosslink after washing; high values mean tight binding
Conditions in all cases: protein: recombinant; tags: N-terminal GST; dsDNA, one strand shown
FLI1 = biological target: T1, FLI1 (Homo sapiens, UniProt Q01543 1-452)
T1 sequence: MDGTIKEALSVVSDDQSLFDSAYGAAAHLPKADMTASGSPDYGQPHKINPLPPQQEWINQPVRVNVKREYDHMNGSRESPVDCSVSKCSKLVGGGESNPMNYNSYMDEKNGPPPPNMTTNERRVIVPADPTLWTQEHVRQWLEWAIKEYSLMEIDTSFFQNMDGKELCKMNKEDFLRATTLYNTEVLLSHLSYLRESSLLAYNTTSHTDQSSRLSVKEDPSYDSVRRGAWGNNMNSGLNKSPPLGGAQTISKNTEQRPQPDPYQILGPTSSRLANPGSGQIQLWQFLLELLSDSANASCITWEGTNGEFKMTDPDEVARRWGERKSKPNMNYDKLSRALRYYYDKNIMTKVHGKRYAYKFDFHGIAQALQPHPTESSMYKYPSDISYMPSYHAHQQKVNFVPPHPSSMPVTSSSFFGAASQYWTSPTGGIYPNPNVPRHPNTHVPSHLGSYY
Summary of the method: (§1)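 Sequencing on an Illumina NextSeq500 followed washing, crosslinking with 0.1% formaldehyde, proximity ligation (BsaI/T4 ligase, 1 h, 37 °C) and PCR amplification of pools that had been incubated for 30 min at room temperature with 200 nmole of a random double-stranded 16-mer DNA library in Tris/NaCl/DTT/glycerol buffer. Each pool held DNA-barcoded human transcription factors, expressed in yeast as GST fusions and captured on glutathione beads, plus a tag-only sample. Binding signal is a hexamer's read frequency for a factor divided by its frequency in the tag-only sample.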

ELK1 = biological target: T2, ELK1 (Homo sapiens, UniProt P19419 1-428)
T2 sequence: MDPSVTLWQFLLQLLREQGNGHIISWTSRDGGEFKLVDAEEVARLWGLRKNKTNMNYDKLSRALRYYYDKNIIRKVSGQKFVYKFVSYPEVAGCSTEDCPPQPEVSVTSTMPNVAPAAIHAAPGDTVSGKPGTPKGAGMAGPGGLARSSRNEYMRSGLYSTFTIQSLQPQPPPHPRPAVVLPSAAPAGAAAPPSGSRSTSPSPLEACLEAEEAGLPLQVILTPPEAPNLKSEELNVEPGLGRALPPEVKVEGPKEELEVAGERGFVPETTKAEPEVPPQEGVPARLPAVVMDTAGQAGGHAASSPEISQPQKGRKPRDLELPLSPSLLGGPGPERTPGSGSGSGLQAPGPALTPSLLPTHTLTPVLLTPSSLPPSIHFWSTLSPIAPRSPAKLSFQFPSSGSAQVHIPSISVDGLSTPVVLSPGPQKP
Summary of the method: as §1

GABPA = biological target: T3, GABPA (Homo sapiens, UniProt Q06546 1-454)
T3 sequence: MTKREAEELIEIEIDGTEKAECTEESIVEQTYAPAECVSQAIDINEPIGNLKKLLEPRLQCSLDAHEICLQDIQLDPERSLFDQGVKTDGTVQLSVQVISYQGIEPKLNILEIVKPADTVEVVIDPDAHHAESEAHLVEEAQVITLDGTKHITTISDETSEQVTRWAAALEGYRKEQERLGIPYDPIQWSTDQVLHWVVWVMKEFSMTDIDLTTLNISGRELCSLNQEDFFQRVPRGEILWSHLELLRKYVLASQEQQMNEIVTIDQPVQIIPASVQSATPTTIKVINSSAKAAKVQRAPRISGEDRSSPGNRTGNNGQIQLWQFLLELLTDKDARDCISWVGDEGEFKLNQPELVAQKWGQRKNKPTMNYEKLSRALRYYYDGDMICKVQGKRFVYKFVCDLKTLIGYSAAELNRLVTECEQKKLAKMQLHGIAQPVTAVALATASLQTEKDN
Summary of the method: as §1

ERG = biological target: T4, ERG (Homo sapiens, UniProt P11308 1-479)
T4 sequence: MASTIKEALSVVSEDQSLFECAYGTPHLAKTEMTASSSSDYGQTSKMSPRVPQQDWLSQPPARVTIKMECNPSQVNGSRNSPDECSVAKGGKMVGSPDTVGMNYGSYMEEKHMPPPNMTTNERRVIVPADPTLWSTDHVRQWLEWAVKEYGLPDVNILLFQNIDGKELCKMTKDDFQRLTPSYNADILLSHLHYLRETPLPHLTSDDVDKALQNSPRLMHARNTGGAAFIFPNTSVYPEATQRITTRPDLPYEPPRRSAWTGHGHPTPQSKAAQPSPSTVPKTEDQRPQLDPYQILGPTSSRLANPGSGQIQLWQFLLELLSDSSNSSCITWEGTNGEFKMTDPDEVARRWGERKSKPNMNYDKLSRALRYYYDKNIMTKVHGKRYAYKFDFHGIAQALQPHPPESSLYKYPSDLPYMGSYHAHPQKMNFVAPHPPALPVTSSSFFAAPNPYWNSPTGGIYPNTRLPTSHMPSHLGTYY
Summary of the method: as §1

ELF1 = ELF1 (Homo sapiens, UniProt P32519 1-619)
Summary of the method: as §1

EHF = biological target: T5, EHF (Homo sapiens, UniProt Q9NZC4 1-300)
T5 sequence: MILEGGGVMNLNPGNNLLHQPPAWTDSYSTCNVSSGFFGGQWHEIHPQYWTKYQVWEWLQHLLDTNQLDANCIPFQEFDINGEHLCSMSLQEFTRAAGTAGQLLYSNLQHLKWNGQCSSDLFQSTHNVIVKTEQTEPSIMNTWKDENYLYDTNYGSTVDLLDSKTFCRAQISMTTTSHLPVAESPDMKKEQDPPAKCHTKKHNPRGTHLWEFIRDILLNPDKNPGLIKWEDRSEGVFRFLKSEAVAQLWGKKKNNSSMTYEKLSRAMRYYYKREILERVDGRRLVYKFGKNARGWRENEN
Summary of the method: as §1

SPI1 = SPI1 (Homo sapiens, UniProt P17947 1-270)
Summary of the method: as §1

SPIB = SPIB (Homo sapiens, UniProt Q01892 1-262)
Summary of the method: as §1

ELK3 = biological target: T6, ELK3 (Homo sapiens, UniProt P41970 1-407)
T6 sequence: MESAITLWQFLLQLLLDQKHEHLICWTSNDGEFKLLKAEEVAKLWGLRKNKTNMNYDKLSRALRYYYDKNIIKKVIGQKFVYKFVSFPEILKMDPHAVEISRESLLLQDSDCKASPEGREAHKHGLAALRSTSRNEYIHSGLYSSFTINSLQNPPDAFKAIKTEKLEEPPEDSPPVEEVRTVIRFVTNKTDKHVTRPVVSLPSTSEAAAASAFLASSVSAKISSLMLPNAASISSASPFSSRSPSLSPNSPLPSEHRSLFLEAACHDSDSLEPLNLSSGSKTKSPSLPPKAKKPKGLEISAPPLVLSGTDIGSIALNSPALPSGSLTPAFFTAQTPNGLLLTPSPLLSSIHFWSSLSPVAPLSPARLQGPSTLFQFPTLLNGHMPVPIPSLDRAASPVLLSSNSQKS
Summary of the method: as §1

Chain of ELF1 (P32519 whole entry): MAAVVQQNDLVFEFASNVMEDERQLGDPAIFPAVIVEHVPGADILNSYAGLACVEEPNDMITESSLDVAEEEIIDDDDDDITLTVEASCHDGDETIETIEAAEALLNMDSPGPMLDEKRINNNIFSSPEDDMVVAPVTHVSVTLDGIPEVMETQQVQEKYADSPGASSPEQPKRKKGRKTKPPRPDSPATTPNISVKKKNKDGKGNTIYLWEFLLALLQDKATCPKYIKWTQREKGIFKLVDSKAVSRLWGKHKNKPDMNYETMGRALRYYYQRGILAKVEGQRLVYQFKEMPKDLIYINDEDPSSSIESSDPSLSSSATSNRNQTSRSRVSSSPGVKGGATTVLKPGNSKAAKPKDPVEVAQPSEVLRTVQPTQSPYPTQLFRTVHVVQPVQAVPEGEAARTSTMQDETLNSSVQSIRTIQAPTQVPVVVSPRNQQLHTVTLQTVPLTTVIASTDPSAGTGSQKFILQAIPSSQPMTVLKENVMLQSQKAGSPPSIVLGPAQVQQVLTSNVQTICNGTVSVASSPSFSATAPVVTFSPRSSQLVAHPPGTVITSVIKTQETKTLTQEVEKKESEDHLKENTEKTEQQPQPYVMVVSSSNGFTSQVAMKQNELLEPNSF
Chain of SPIB (Q01892 whole entry): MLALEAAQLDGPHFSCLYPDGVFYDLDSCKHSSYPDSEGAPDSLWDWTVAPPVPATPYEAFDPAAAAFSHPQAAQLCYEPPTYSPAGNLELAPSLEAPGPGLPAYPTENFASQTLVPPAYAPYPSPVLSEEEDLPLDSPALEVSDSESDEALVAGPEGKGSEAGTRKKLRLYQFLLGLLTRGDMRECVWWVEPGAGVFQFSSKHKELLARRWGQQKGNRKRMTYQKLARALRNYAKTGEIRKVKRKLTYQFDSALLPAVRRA

TCCTAT
binding signal (FLI1): 1.62 fold enrichment (6-mer frequency, TF over GST control)
binding signal (ELK1): 1.56 fold enrichment (6-mer frequency, TF over GST control)
binding signal (GABPA): 1.58 fold enrichment (6-mer frequency, TF over GST control)
binding signal (ERG): 1.45 fold enrichment (6-mer frequency, TF over GST control)
binding signal (ELF1): 1.46 fold enrichment (6-mer frequency, TF over GST control)
binding signal (EHF): 1.5 fold enrichment (6-mer frequency, TF over GST control)
binding signal (SPI1): 1.44 fold enrichment (6-mer frequency, TF over GST control)
binding signal (SPIB): 1.6 fold enrichment (6-mer frequency, TF over GST control)
binding signal (ELK3): 1.47 fold enrichment (6-mer frequency, TF over GST control)
